# Laboratory results reported in PubChem BioAssay (NCATS).
# Results filed as inconclusive are left out. Entries that show only a call come without a potency. Active and inactive are the calls of the source. Calls follow the shape of the dose curve; as a rule, active = well fitted inhibition curve with a large enough effect; inconclusive = small, poorly fitted or top-dose-only effect; inactive = flat fitted curve, though single readings scatter.
# Key:
# Assay in all cases: qHTS profiling for inhibitors of Plasmodium falciparum proliferation (AID 504749); also: nearly all actives have a fitted effect of over 60% in size
# Conditions in all cases: P. falciparum in erythrocytes, SYBR Green DNA, 72 h; series mostly up to 28.7 µM
# CP325 = tested on: CP325
# How it was run: (§1)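 Infected RBCs, 0.3% parasitemia/2.5% Hct final; cpd 72 h, 37 C, 5% CO2; lysis buffer with saponin/triton/SYBR Green I, o/n RT dark; FI 485/535; norm. to artemisinin (0.29 uM) and DMSO.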
# CP329 = tested on: CP329
# How it was run: as §1
# CP335 = tested on: CP335
# How it was run: as §1
# DFO2036 = tested on: DFO2036
# How it was run: as §1
# DIV14 = tested on: DIV14
# How it was run: as §1
# DIV17 = tested on: DIV17
# How it was run: as §1
# DIV30 = tested on: DIV30
# How it was run: as §1
# Dd2 = tested on: Dd2
# How it was run: as §1
# ECU = tested on: ECU
# How it was run: as §1
# FAB9 = tested on: FAB9
# How it was run: as §1
# GB4 = tested on: GB4
# How it was run: as §1
# HB3 = tested on: HB3
# How it was run: as §1
# ICS = tested on: ICS
# How it was run: as §1
# JCK = tested on: JCK
# How it was run: as §1
# N140 = tested on: N140
# How it was run: as §1
# P93_24 = tested on: P93_24
# How it was run: as §1
# P94_40 = tested on: P94_40
# How it was run: as §1
# PAD = tested on: PAD
# How it was run: as §1
# PC15 = tested on: PC15
# How it was run: as §1
# PC26 = tested on: PC26
# How it was run: as §1
# Potency is read from the fitted curve at half-maximal effect.
SMILES,Potency (CP325),Potency (CP329),Potency (CP335),Potency (DFO2036),Potency (DIV14),Potency (DIV17),Potency (DIV30),Potency (Dd2),Potency (ECU),Potency (FAB9),Potency (GB4),Potency (HB3),Potency (ICS),Potency (JCK),Potency (N140),Potency (P93_24),Potency (P94_40),Potency (PAD),Potency (PC15),Potency (PC26)
COc1nc(N)nc2c1ncn2[C@@H]1O[C@H](CO)[C@@H](O)[C@@H]1O,inactive,inactive,inactive,inactive,inactive,inactive,inactive,inactive,inactive,inactive,inactive,inactive,inactive,inactive,inactive,inactive,inactive,inactive,inactive,inactive
COc1ccc(-c2ccc3cc(C(=O)O)ccc3c2)cc1C12CC3CC(CC(C3)C1)C2,inactive,inactive,inactive,inactive,inactive,inactive,inactive,inactive,inactive,inactive,inactive,inactive,–,inactive,inactive,inactive,inactive,inactive,inactive,inactive
CCOC(=O)[C@H](CCc1ccccc1)N[C@H]1CS[C@H](c2cccs2)CN(CC(=O)O)C1=O,inactive,inactive,inactive,inactive,–,inactive,inactive,inactive,–,inactive,–,inactive,–,inactive,–,–,–,–,inactive,inactive
COc1c(N2CCNC(C)C2)c(F)cc2c(=O)c(C(=O)O)cn(C3CC3)c12 (stereo not given),inactive,inactive,inactive,inactive,inactive,inactive,inactive,–,inactive,inactive,inactive,inactive,inactive,inactive,inactive,inactive,inactive,inactive,inactive,inactive
CC1=NN(c2ccccc2)C(=O)C1,inactive,inactive,inactive,inactive,inactive,inactive,inactive,inactive,inactive,inactive,inactive,inactive,–,inactive,inactive,inactive,inactive,inactive,inactive,inactive
CN1CCN(c2c(F)cc3c(=O)c(C(=O)O)cn(CCF)c3c2F)CC1,inactive,inactive,inactive,inactive,–,inactive,inactive,inactive,inactive,inactive,inactive,inactive,inactive,inactive,inactive,inactive,inactive,inactive,inactive,inactive
COc1cnc(NS(=O)(=O)c2ccc(N)cc2)nc1,inactive,inactive,inactive,inactive,inactive,inactive,inactive,inactive,inactive,inactive,inactive,inactive,inactive,inactive,inactive,–,inactive,inactive,inactive,inactive
CC(C)(Sc1cc(C(C)(C)C)c(O)c(C(C)(C)C)c1)Sc1cc(C(C)(C)C)c(O)c(C(C)(C)C)c1,inactive,inactive,3.61 µM (active),inactive,inactive,inactive,inactive,inactive,inactive,inactive,inactive,–,3.16 µM (active),inactive,inactive,inactive,inactive,inactive,inactive,inactive
CC(C)(C)C(=O)OCOP(=O)(COCCn1cnc2c(N)ncnc21)OCOC(=O)C(C)(C)C,inactive,inactive,–,–,–,–,inactive,–,inactive,inactive,–,–,–,inactive,–,–,–,inactive,–,–
CCn1cc(C(=O)O)c(=O)c2cc(F)c(N3CCNCC3)cc21,–,inactive,–,–,inactive,inactive,inactive,–,inactive,inactive,–,inactive,–,inactive,–,–,–,inactive,inactive,inactive
COc1cccc(N(C)C(=S)Oc2ccc3c(c2)CCCC3)n1,inactive,inactive,–,inactive,–,inactive,–,inactive,inactive,inactive,inactive,inactive,–,inactive,inactive,inactive,–,inactive,inactive,inactive
CC(C)(C#N)c1cc(Cn2cncn2)cc(C(C)(C)C#N)c1,inactive,inactive,–,inactive,inactive,inactive,inactive,inactive,inactive,inactive,inactive,inactive,inactive,inactive,inactive,inactive,inactive,inactive,inactive,inactive
CC(C)OC(=O)C(C(=O)OC(C)C)=C1SC=CS1,inactive,inactive,–,inactive,–,inactive,–,inactive,inactive,inactive,inactive,inactive,inactive,inactive,inactive,inactive,–,inactive,inactive,inactive
CC[C@H](C)C(=O)O[C@H]1C[C@@H](C)C=C2C=C[C@H](C)[C@H](CC[C@@H]3C[C@@H](O)CC(=O)O3)[C@H]21,inactive,inactive,–,inactive,inactive,–,inactive,inactive,inactive,inactive,inactive,inactive,inactive,inactive,inactive,inactive,inactive,inactive,inactive,inactive
CCCCCCNC(=O)n1cc(F)c(=O)[nH]c1=O,–,–,5.36 µM (active),–,5.36 µM (active),8.49 µM (active),13.5 µM (active),–,–,–,8.49 µM (active),8.91 µM (active),4.47 µM (active),–,–,–,–,10 µM (active),–,–
C1CCC(C(CC2CCCCN2)C2CCCCC2)CC1 (stereo not given),–,–,9.53 µM (active),11.2 µM (active),3.79 µM (active),3.38 µM (active),–,12.6 µM (active),5.01 µM (active),–,9.53 µM (active),11.2 µM (active),1.12 µM (active),12.6 µM (active),10 µM (active),12.6 µM (active),11.2 µM (active),6.31 µM (active),5.01 µM (active),7.57 µM (active)

SMILES,Potency (CP325),Potency (CP329),Potency (CP335),Potency (DFO2036),Potency (DIV14),Potency (DIV17),Potency (DIV30),Potency (Dd2),Potency (ECU),Potency (FAB9),Potency (GB4),Potency (HB3),Potency (ICS),Potency (JCK),Potency (N140),Potency (P93_24),Potency (P94_40),Potency (PAD),Potency (PC15),Potency (PC26)
CC(=O)Oc1ccccc1C(=O)Nc1ncc([N+](=O)[O-])s1,inactive,inactive,–,inactive,13.5 µM (active),12 µM (active),inactive,–,inactive,inactive,–,–,11.2 µM (active),inactive,inactive,inactive,inactive,inactive,inactive,inactive
NC(=O)N1c2ccccc2CC(=O)c2ccccc21,inactive,–,inactive,inactive,inactive,inactive,inactive,inactive,inactive,inactive,inactive,inactive,inactive,inactive,inactive,inactive,inactive,inactive,inactive,inactive
CN1CCCC(n2nc(Cc3ccc(Cl)cc3)c3ccccc3c2=O)CC1 (stereo not given),inactive,inactive,–,inactive,7.57 µM (active),7.57 µM (active),inactive,11.2 µM (active),–,inactive,–,inactive,8.91 µM (active),–,–,–,inactive,–,–,–
CCOc1cc(N)c(Cl)cc1C(=O)NCC1CN(Cc2ccc(F)cc2)CCO1 (stereo not given),–,13.5 µM (active),6.75 µM (active),–,–,–,–,–,10 µM (active),–,12 µM (active),8.91 µM (active),3.98 µM (active),–,–,6.31 µM (active),11.2 µM (active),11.2 µM (active),–,–
CC(N)C12CC3CC(CC(C3)C1)C2 (stereo not given),–,–,–,inactive,–,–,–,inactive,inactive,inactive,6.75 µM (active),inactive,inactive,–,–,–,–,inactive,inactive,inactive
CN(C)CCc1c[nH]c2ccc(CS(=O)(=O)N3CCCC3)cc12,inactive,inactive,–,inactive,inactive,inactive,inactive,inactive,inactive,inactive,inactive,inactive,inactive,inactive,inactive,inactive,inactive,inactive,inactive,inactive
COc1cc2c(Nc3ccc(Br)cc3F)ncnc2cc1OCC1CCN(C)CC1,10.7 µM (active),–,4.26 µM (active),0.794 µM (active),1.51 µM (active),2.39 µM (active),–,8.91 µM (active),3.16 µM (active),10 µM (active),1.51 µM (active),5.01 µM (active),3.98 µM (active),–,2.51 µM (active),2 µM (active),2.82 µM (active),2.24 µM (active),7.08 µM (active),–
C[C@@H](NCCCc1cccc(C(F)(F)F)c1)c1cccc2ccccc12,15.1 µM (active),–,–,11.2 µM (active),6.01 µM (active),5.36 µM (active),7.57 µM (active),5.01 µM (active),3.16 µM (active),inactive,12 µM (active),12.6 µM (active),1.78 µM (active),–,2.82 µM (active),6.31 µM (active),5.01 µM (active),2 µM (active),11.2 µM (active),4.78 µM (active)
CCOC(=O)c1ccc(OC(=O)CCCCCN=C(N)N)cc1,inactive,inactive,–,inactive,–,4.55 µM (active),inactive,inactive,–,inactive,–,4.47 µM (active),2 µM (active),inactive,–,–,inactive,–,–,–
CCn1cc(C(=O)O)c(=O)c2cc(F)c(N3CCN(C)CC3)cc21,inactive,inactive,–,–,inactive,inactive,inactive,12.6 µM (active),–,inactive,inactive,inactive,–,inactive,inactive,–,–,inactive,inactive,inactive
Cc1oc(=O)oc1CN1CCN(c2cc3c(cc2F)c(=O)c(C(=O)O)c2n3C(C)S2)CC1 (stereo not given),–,–,6.01 µM (active),7.94 µM (active),15.1 µM (active),16.9 µM (active),–,7.08 µM (active),10 µM (active),–,7.57 µM (active),8.91 µM (active),7.08 µM (active),–,–,5.01 µM (active),7.94 µM (active),–,–,–
O=C(O)c1cn(C2CC2)c2cc(N3CCNCC3)c(F)cc2c1=O,–,–,–,–,–,inactive,–,3.16 µM (active),inactive,inactive,–,–,3.16 µM (active),inactive,–,–,–,inactive,inactive,–
CCCCOc1ccc(CC(=O)NO)cc1,–,3.22 µM (active),1.61 µM (active),2.82 µM (active),1.44 µM (active),2.87 µM (active),2.56 µM (active),3.55 µM (active),–,–,3.22 µM (active),3.98 µM (active),3.16 µM (active),–,3.98 µM (active),1.58 µM (active),2 µM (active),1.41 µM (active),inactive,–
Oc1c(Cl)cc(Cl)c2cccnc12,–,10.7 µM (active),–,10 µM (active),–,–,–,inactive,–,inactive,12 µM (active),inactive,7.94 µM (active),inactive,12.6 µM (active),–,11.2 µM (active),–,inactive,inactive
CN(Cc1cc(Br)cc(Br)c1N)C1CCCCC1,inactive,inactive,–,inactive,–,inactive,inactive,–,inactive,inactive,–,–,–,inactive,inactive,–,–,inactive,inactive,inactive
CNS(=O)(=O)Cc1ccc2[nH]cc(CCN(C)C)c2c1,inactive,inactive,–,inactive,inactive,inactive,inactive,inactive,inactive,inactive,inactive,inactive,inactive,inactive,inactive,inactive,inactive,inactive,inactive,inactive
